Measured values as given in the supplement of paper PMC8540655.
Unmarked numbers belong to inactive results.

Test system: Aedes aegypti larvae
Assay: larval motility relative to same well at 0 h (fraction); higher = more motile (less active compound), active = 0.4 or less
Conditions: 10 µM
Method in brief: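 Compounds at 10 µM (1% v/v DMSO) were applied to about 10 Aedes aegypti larvae per well in 100 µL, with every plate including solvent and larvicide control wells. Motility movies were taken with INVAPP at 0, 2 and 24 h, and results are medians of three independent larval batches. Relative motility is each well's score expressed as a fraction of its own first score.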

Compound | larval motility (2 h) | larval motility (24 h)
O=C(O)c1sccc1S(=O)(=O)n1ccc2cc(Br)ccc21 | 0.657 | 0.741
Nc1cnn(C2OC(CO)C(O)C2O)c(=O)n1 (configuration not stated) | 1.16 | 1.33
O=C(NCc1ccc2c3c(cccc13)C(=O)N2)c1cccs1 | 0.944 | 0.861
CCC(C)n1ncn(-c2ccc(N3CCN(c4ccc(OCC5COC(Cn6cncn6)(c6ccc(Cl)cc6Cl)O5)cc4)CC3)cc2)c1=O (configuration not stated) | 0.656 | 0.571
C[C@@H](NC(=O)c1cccc(-c2c[nH]c(-c3cc4ccccc4cn3)n2)c1)c1ccc(F)cc1 | 0.628 | 0.997
NCCCc1ccccc1C(=O)Nc1ncc([N+](=O)O)s1 | 0.869 | 0.646
CCc1nc2ccccn2c1C(=O)NCc1ccccc1 | 1.39 | 0.997
COc1nc2ccc(Br)cc2cc1[C@@H](c1ccccc1)[C@@](O)(CCN(C)C)c1cccc2ccccc12 | 0.838 | 0.679
O=C(NCCN1CCCCC1)c1cccc(C(F)(F)F)c1 | 0.912 | 1.4
CN(Cc1ccc(C(C)(C)C)cc1)Cc1cccc2ccccc12 | 0.508 | 0.64
CCOC(=O)/C=C/[C@H](C[C@@H]1CCNC1=O)NC(=O)[C@H](CC)n1cccc(NC(=O)c2cc(C)on2)c1=O | 1.27 | 0.871
